Test results: PubChem BioAssay AID588403 (Broad Institute, 2011)
Values without a mark were called inactive. Activity calls are given as the source filed them.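 Rule for the calls: active = dose-dependent signal loss with a fitted half-maximal concentration at or below 35 µM; inconclusive = flat fit with 30 to 70% signal loss, or poor fit; inactive = the rest.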

assay: compounds quenching DiI signal without cells – biochemical, powder samples, plate reader fluorescence, artefact control for SR-BI HDL uptake inhibitor project, dose response (AID 588403); details: cell-free DiI-HDL fluorescence quenching counter-screen, 30 min; series mostly up to 35 µM; activity change, negative = quenching: at the top concentration

SMILES	activity change, negative = quenching [%]	outcome
COC(=O)N1CCc2cc(-c3csc(NC(=O)c4ccco4)n3)ccc21	-5.84	
CCC(=O)N1CCc2cc(-c3csc(NC(=O)c4cccc(OC)c4)n3)ccc21	-4.37	
CCC(=O)N1CCc2cc(-c3csc(NC(=O)c4cccc(OC)n4)n3)ccc21	-1.71	
CC(C(=O)NC1CCCC1)N(C(=O)Cn1nnc(-c2ccccc2Cl)n1)C1CCCCC1 (stereo not given)	-0.377	
O=C(Nc1nc(-c2ccc3c(c2)CCN3)cs1)c1ccco1	-10.5	
CC(C(=O)NC1CCCC1)N(C(=O)Cn1nnc(-c2ccc(F)cc2)n1)C1CCCCC1 (stereo not given)	-2.08	
CC(C(=O)NC1CCCC1)N(C(=O)Cn1nnc(-c2ccccc2F)n1)C1CCCCC1 (stereo not given)	-4.01	
CC(C(=O)NC1CCCC1)N(C(=O)Cn1nnc(-c2ccc3c(c2)OCO3)n1)C1CCCCC1 (stereo not given)	5.3	
C[C@@H]1CN([C@H](C)CO)C(=O)c2cc(NC(=O)Cc3cn(C)c4ccccc34)ccc2O[C@H]1CN(C)S(=O)(=O)c1ccc(Cl)cc1		inactive
O=C(Nc1nc(-c2ccc3c(c2)CCN3C(=O)C2CC2)cs1)c1ccco1	-7.46	
CCCCCCC1CCC/C1=N\NC(N)=S (stereo not given)	2.81	
CC(C)C(=O)N1CCc2cc(-c3csc(NC(=O)c4ccco4)n3)ccc21	-3.58	
CCC(=O)N1CCc2cc(-c3csc(NC(=O)c4ccc(F)c(OC)c4)n3)ccc21	-0.583	
CCC(=O)N1CCc2cc(-c3coc(N)n3)ccc21	-3.54	
CCC(=O)N1CCc2cc(-c3cnc(NC(C)=O)[nH]3)ccc21	-4.51	
CS(=O)(=O)N1CCc2cc(-c3csc(NC(=O)c4ccco4)n3)ccc21	-3.49	
CCC(=O)N1CCc2cc(-c3cnc(NC(=O)c4ccco4)[nH]3)ccc21	0.462	
O=C(CN(C(=O)Cn1nnc(-c2ccc3c(c2)OCO3)n1)C1CCCCC1)NC1CCCC1	1.47	
CC(C(=O)NC1CCCC1)N(C(=O)Cn1nnc(-c2cccc(F)c2)n1)C1CCCCC1 (stereo not given)	1.08	
CCC(=O)N1CCc2cc(-c3csc(NC(=O)c4cc(OC)cc(OC)c4)n3)ccc21	-2.6	
COc1ccc(-c2nnn(CC(=O)N(CC(=O)NC3CCCC3)C3CCCCC3)n2)cc1OC	-0.763	
CCC(=O)N1CCc2cc(-c3csc(NC(=O)c4cccc(OC(F)(F)F)c4)n3)ccc21	3.82	
CCC(=O)N1CCc2cc(-c3coc(NC(=O)c4ccco4)n3)ccc21	-2.4	
COc1ccc(-c2nnn(CC(=O)N(C3CCCCC3)C(C)C(=O)NC3CCCC3)n2)cc1OC (stereo not given)	2.89	
COc1cccc(-c2nnn(CC(=O)N(C3CCCCC3)C(C)C(=O)NC3CCCC3)n2)c1 (stereo not given)	0.879	
CCC(=O)N1CCc2cc(-c3csc(NC(=O)c4ccco4)n3)ccc21	0.945	
Cc1ccc(-c2nnn(CC(=O)N(C3CCCCC3)C(C)C(=O)NC3CCCC3)n2)cc1 (stereo not given)	1.65	
COc1ccc(-c2cc(CC(=O)N(C3CCCCC3)C(C)C(=O)NC3CCCC3)no2)cc1OC (stereo not given)	1.88	
COc1ccccc1-c1nnn(CC(=O)N(C2CCCCC2)C(C)C(=O)NC2CCCC2)n1 (stereo not given)	-0.761	
CC(C(=O)NC1CCCC1)N(C(=O)Cn1nnc(-c2ccc(Cl)cc2)n1)C1CCCCC1 (stereo not given)	3.64	
